Hits are enriched below; roughly 19% of the tested compounds scored in any of these assays.
TDP1 cell noCPT = qHTS for Inhibitors of human tyrosyl-DNA phosphodiesterase 1 (TDP1): qHTS in cells in absence of CPT. Potency, µM (series often up to 46.2 µM), for the others: at the highest dose activity change, negative = growth inhibition, actives largely listed as inhibitors. hit rate 15% among 420,000. DT40 Tdp1-/- hTDP1 cells, no CPT, ATP luminescence, 48 h; also: potency is read from the fitted curve at half-maximal effect; % is scaled to controls: 0 for no effect and ±100 for the full control effect; nearly all actives have a fitted effect of over 55% in size
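Stably hTDP1-transfected Tdp1-null chicken DT40 cells were treated with library compounds minus camptothecin and grown for at least 48 hr at 37 °C, after which cellular ATP was quantified by luminescence.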
TGFb SMAD3 inh = inhibitors of TGF-b signaling. HepG2 CAGA-GFP TGF-b/SMAD3 reporter, GFP fluorescence, 18 h; TGF-beta stimulated, 500 pg/mL final. Potency, µM (top dose mostly 46.1 µM), for inactives: at the highest dose activity, negative = inhibition, most hits filed as inhibitors. hit rate 1.2% among 410,000. AID 588855; also: potency is read from the fitted curve at half-maximal effect; % is scaled to controls: 0 for no effect and ±100 for the full control effect; nearly all actives have a fitted effect of over 65% in size
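TGF-beta reporter screen: HEPG2 CAGA-GFP, 1% FBS, 500 pg/mL TGF-beta final, 18 h; per-cell GFP summed per well; curves fitted and categorized by class.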
S-ASM inh = blocks human secretory acid sphingomyelinase; placental ASM, HMU-PC fluorogenic substrate, 60 min; Potency, µM (highest dose often 57.5 µM), for inactives: at the top dose activity change, negative = inhibition, most hits filed as inhibitors; hit rate 0.006% among 340,000; also: potency is read from the fitted curve at half-maximal effect
Target sequence (P17405 47-631 limits assumed): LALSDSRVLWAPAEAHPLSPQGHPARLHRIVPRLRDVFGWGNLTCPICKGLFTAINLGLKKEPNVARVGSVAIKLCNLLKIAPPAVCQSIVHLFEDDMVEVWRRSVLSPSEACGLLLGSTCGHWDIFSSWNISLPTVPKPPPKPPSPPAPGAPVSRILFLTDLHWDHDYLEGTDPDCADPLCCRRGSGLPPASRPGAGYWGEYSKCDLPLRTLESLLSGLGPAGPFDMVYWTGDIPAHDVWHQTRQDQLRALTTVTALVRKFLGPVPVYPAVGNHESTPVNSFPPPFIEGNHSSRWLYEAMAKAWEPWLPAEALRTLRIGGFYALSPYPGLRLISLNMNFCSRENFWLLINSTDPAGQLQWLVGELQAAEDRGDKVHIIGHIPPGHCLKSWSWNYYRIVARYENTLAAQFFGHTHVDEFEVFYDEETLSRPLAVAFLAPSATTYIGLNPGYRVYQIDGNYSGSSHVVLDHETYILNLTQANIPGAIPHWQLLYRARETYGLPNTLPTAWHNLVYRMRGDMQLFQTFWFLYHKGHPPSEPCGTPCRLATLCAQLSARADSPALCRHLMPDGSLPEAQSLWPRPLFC
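HMU-PC0 cleavage (9 uM final) by human placental ASM, 60 min at 37 °C following 10 min compound exposure at RT; stopped at pH 10, fluorescence Ex 386/Em 447 nm.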
TDP1 cell CPT = growth inhibition of DT40 Tdp1-/-;hTDP1 cells with camptothecin (screen for TDP1 inhibitors); chicken DT40 Tdp1-/-;hTDP1 cells + 20 nM CPT, ATP luminescence, 48 h; Potency, µM (titrated, usually from 46.2 µM), without a hit: at the highest dose activity change, negative = growth inhibition, actives largely listed as inhibitors; hit rate 12% among 420,000; AID 686979; also: potency is read from the fitted curve at half-maximal effect; % is scaled to controls: 0 for no effect and ±100 for the full control effect; nearly all actives have a fitted effect of over 55% in size
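Cell growth measured by CellTiter-Glo luminescence after a minimum 48 h, 37 C compound exposure with 20 nM CPT in Tdp1-knockout DT40 cells stably expressing hTDP1, seeded 400/well; qHTS titration format.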
IL1B secr inh = blocks inflammasome-driven IL-1 beta release. THP-1 LPS/ATP IL-1B secretion, AlphaLISA, 16 h; hits give low values. activity change, % at 57.5 µM. hit rate 4.7% among 360,000; in the data active = activity change below about -50%; inconclusive = mostly about -30% to -49%; also: % is scaled to controls: 0 for no effect and ±100 for the full control effect
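THP-1 cells pretreated 1 hr with compounds (up to 57.5 uM final), then stimulated with LPS (250 ng/mL final) plus ATP (1.25 mM final); secreted IL-1B measured by AlphaLISA after 16 hr, decreased signal indicating inhibition.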
HepG2 viability = HepG2 cytotoxicity, counter-screen for TGF-b inhibitors; AID 588856; Potency, µM (highest dose often 46.1 µM), for the others: at the top dose activity change, negative = cytotoxicity, most hits filed as cytotoxic; hit rate 0.76% among 410,000; HepG2 CAGA-GFP viability, ATP luminescence, 18 h; also: potency is read from the fitted curve at half-maximal effect
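CellTiter-Glo luminescence gave cytotoxicity after 18 hours at 37 degrees C. The cells were HepG2 CAGA-GFP in 1% FBS DMEM, stimulated with 500 pg/mL TGF-beta after compound addition. %Activity was normalised to no-cell wells (complete cell-killing) and DMSO (no toxicity), and curves were fitted and classified.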
Active calls of the source: *; ? = inconclusive; · = no result given; [ ] = dose if it differs, or a comment. Unless noted, calls follow the shape of the dose curve; as a rule, active = well fitted curve in the direction sought with a large enough effect; inconclusive = small, poorly fitted or top-dose-only effect, or another doubt; inactive = no such curve, though single readings can be large; an effect the other way counts as inactive or inconclusive.

SMILES | TDP1 cell noCPT | TGFb SMAD3 inh | S-ASM inh | TDP1 cell CPT | IL1B secr inh | HepG2 viability
Cc1n[nH]c(C)c1CN(C)C(=O)C1CCC(=O)N(CCc2cccc(F)c2)C1 (stereo unspecified) | 18.1% | -5.9% | -0.5% | 0.7% | 4.9 | 0.4%
COc1ccc(C(=O)Nc2ccnn2C2CCN(CCC(C)c3ccc(C)o3)CC2)cc1 (stereo unspecified) | ? | 11.1% | 39.4% | ? | 0.0 | -30.7%
COc1ccc(-c2coc3c(C(=O)NCCN4CCOCC4)cccc23)c(C)c1 | ? | -9.9% | · | ? | -19.6 | -10.0%
c1ccc2c(c1)Cc1ccccc1O2 | ? | -10.1% | 0.7% | -18.4% | -22.6 | -20.1%
COc1ccc(NS(=O)(=O)c2ccc(N3CCOCC3)c(NC(=O)c3ccc(F)cc3)c2)cc1 | 13µM* | -2.5% | -3.7% | 8.2µM* | -12.5 | -36.6%
Oc1ccc(/C=N/Nc2nc(-c3ccc(Cl)cc3)cc(C(F)(F)F)n2)cc1 | ? | ? | -28.4% | ? | -99.1* | -100.4%
COc1ccc(CNC(=O)c2c(O)c3ccccc3n(C)c2=O)cc1 | -6.5% | 4.1% | -3.9% | 6.4% | -12.1 | -1.4%
COC(=O)c1scc(-c2ccc(C)cc2)c1S(=O)(=O)Nc1ccc(F)cc1F | -20.2% | ? | · | -13.8% | · | -58.2%
Cc1n[nH]c(C)c1N1C(=O)c2cccc3c(Br)ccc(c23)C1=O | ? | 0.0% | -7.0% | ? | -107.4* | -4.5%
COc1cccc(CN(C)C(=O)c2cc(COc3c(F)cccc3F)on2)c1 | -16.3% | 1.2% | 5.1% | -22.1% | -2.4 | -4.4%
CC(C)Cc1nc2cc(NS(=O)(=O)N(C)C)cc(C(=O)N3CCN(c4ccccc4)CC3)c2n1C | -11.7% | · | · | 29.7%[9.04 µM] | · | ·
CCOc1c(Br)cc(C(=O)OCC(=O)N2CCc3ccccc3C2)cc1OC | 25.9µM* | -1.4% | -4.5% | ? | -7.7 | 3.2%
CCc1ccc(NC(=O)CN2CCN(Cc3ccccc3)S2(=O)=O)cc1 | -23.9% | -4.4% | · | -16.8% | · | -8.7%
COc1ccc2c(c1)cc1c(=O)n(CC(=O)NCc3ccco3)nc(C)n12 | -4.9% | -5.9% | · | -2.3% | · | -9.9%
CCC(=O)Nc1ccc(Oc2ccc(NC(=O)CC)c(NC(=O)CC)c2)cc1 | 3.8% | -0.9% | 5.9% | -1.1% | 3.4 | -10.0%
COCc1ccc(CN2CCCC(C(=O)Nc3ccc(-c4cccc(OC)c4)cc3)C2)o1 (stereo unspecified) | 14.6µM* | -20.2% | -0.1% | ? | -5.1 | -26.3%
Cc1sc2ncnc(N3CCN(Cc4ccccc4)CC3)c2c1-c1ccc(F)cc1 | ? | 1.5% | 1.0% | ? | -54.8* | 1.3%
O=C(Cn1c(=O)n(Cc2nc(-c3ccccc3)no2)c(=O)c2ccccc21)Nc1cccc(C(F)(F)F)c1 | 20.6µM* | ? | · | ? | · | -37.1%
O=C(Cc1cccs1)Nc1nc(-c2ccccc2)cs1 | 8.2µM* | 0.9% | -8.0% | 23.1µM* | -69.9* | -32.7%
Cc1nn(Cc2ccccc2Cl)c(C)c1NC(=O)c1cc(-c2ccc(F)cc2)on1 | -21.3% | 2.4% | 0.0% | ? | 20.1 | -2.3%
O=C(C1CC(=O)N(c2ccc3c(c2)OCCO3)C1)N1CCN(c2cccc(C(F)(F)F)c2)CC1 (stereo unspecified) | 23.1µM* | ? | -3.7% | ? | -13.2 | -24.5%
CCOC(=O)c1cc(-c2ccccc2)n(CC(=O)N2CCCC2)c1C | -15.2% | -5.8% | 0.6% | -28.5% | -8.6 | 1.8%
COc1ccc(/C=C2\C(=O)ON=C2c2ccccc2)cc1OC | ? | ? | 5.3% | 25.9µM* | -98.5* | -73.1%

Bioassay records from PubChem BioAssay.
